Source: PubChem (National Center for Advancing Translational Sciences (NCATS))
Methyltransferases – Primary Screen for Target Class Profiling of Small Molecule Inhibitors of Methyltransferases; purified enzyme, MTase-Glo SAH luminescence; hits give low values; AID 1745853, 2022; calls only at 40 µM; actives 3.9% (n = 25,000); call rule not given here
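Each enzyme was reacted with SAM and its substrate, with compounds tested once at 40 uM; SAH formed was read by MTase-Glo luminescence.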
* marks the source's active call; other numbers are inactive results. The sample as a whole holds a higher share of hits than the screen did. % is scaled to controls: 0 for no effect and ±100 for the full control effect.

`COCCN1C(=O)N(CCCc2cccnc2)C(=O)C12CCN(C/C=C/c1ccc(OC)cc1)CC2` gave Methyltransferases inactive.
COCCn1c(C)cnc1CC1CCCN(S(=O)(=O)c2cccc(F)c2)C1 (stereo not drawn) was read as Methyltransferases inactive.
For Cc1cc(OCCN2CCOCC2)nn1-c1ccc2ccccc2c1 the results were Methyltransferases inactive.
For COc1cc(N2CCC(O)CC2)ccc1Nc1cc(Nc2ccccc2S(=O)(=O)C(C)C)c2cc[nH]c2n1 the results were Methyltransferases active.
`O=C(NC1CC1)[C@@H]1C[C@H](Oc2cccnc2)CN1C(=O)c1ccccn1` gave Methyltransferases inactive.
For C=CC(=O)Nc1cccc(Nc2nc(Nc3ccc(NC4CN(CCF)C4)cc3OC)ncc2C(F)(F)F)c1 the results were Methyltransferases inactive.
`CN(Cc1ccc(-c2ccccc2)cc1)CC1CCCCC1` gave Methyltransferases inactive.
`COc1ccc(CCNC(=O)C(C)n2ccc3cc(S(=O)(=O)N4CCCC4)ccc32)cc1OC` (stereo not drawn) gave Methyltransferases inactive.
For CC(C)(C)OC(=O)NCCCC(=O)NCc1ccnc2[nH]ccc12 the results were Methyltransferases inactive.
`Cc1ncc(CCCN(C)C)cc1Nc1ncc2c(n1)-c1ccc(C(F)(F)F)cc1NC(=S)C2` gave Methyltransferases active.
For CC(=O)N1CCC(N[C@H]2C[C@@H](Cc3cc(CN(C)C)on3)C2(C)C)CC1 the results were Methyltransferases inactive.
`CC(C)Cc1nc(CN2CCn3nc(C(O)c4ccnn4C)cc3C2)no1` (stereo not drawn) gave Methyltransferases inactive.
Screening C=C[C@H]1[C@H](O[C@@H]2O[C@H](CO)[C@@H](O)[C@H](O)[C@H]2O)OC=C(C(=O)OC)[C@H]1CCO returned Methyltransferases active.
O=c1c2ccccc2n2c(=O)n(Cc3ccccc3Cl)nc2n1Cc1ccc(F)cc1 was read as Methyltransferases inactive.
Screening CCCn1c(=O)c2ccc(C(=O)NCC(C)C)cc2n2c(=O)n(CC(=O)NC(C)C)nc12 returned Methyltransferases inactive.
For O=c1cc(-c2ccc(O)c(O)c2)oc2cc(O)cc(O)c12 the results were Methyltransferases inactive.
For CN(C)CCCCCCNC(=O)c1cccc(-c2cc(O)c3ncccc3c2)c1 the results were Methyltransferases active.
Screening COc1ccccc1-c1onc(C)c1C(=O)NCCc1cccc(Cl)c1 returned Methyltransferases inactive.
`C=C1C(=O)OC2C1CCC1(C)C(O)CC=C(C)C21` (stereo not drawn) gave Methyltransferases active.
`C=C1CC2OC(=O)C(COC)C2C(OC(=O)/C(C)=C\C)CC2(C)OC1=CC2=O` (stereo not drawn) gave Methyltransferases inactive.
Screening COc1cccc(-c2ccc(NC(=O)C3CCCN3C(=O)CNC(C)=O)cc2)c1 (stereo not drawn) returned Methyltransferases inactive.
C[C@@H]1C(=O)O[C@H]2[C@H]1CC[C@@]1(C)C(=O)C=C[C@@](C)(O)[C@H]21 was read as Methyltransferases inactive.
`COc1ccc(CN2CCN(C(=O)[C@H]3CCC[C@@H](O)C3)CC2=O)cc1` gave Methyltransferases inactive.
CC(=O)c1c(C)c2cnc(Nc3ccc(N4CCNCC4)cn3)nc2n(C2CCCC2)c1=O was read as Methyltransferases inactive.
CCOC(=O)CC(NS(=O)(=O)c1ccc2[nH]c3c(c2c1)CCCC3)c1ccccc1Cl (stereo not drawn) was read as Methyltransferases inactive.
OCC1(Cc2ccc(F)cc2F)CCCN(c2cnc3ccccc3n2)C1 (stereo not drawn) was read as Methyltransferases inactive.
`COc1ccccc1CNC(=O)CN(C)S(=O)(=O)c1ccc2[nH]c3c(c2c1)CCCC3` gave Methyltransferases inactive.
CC1(C)CC[C@]2(C(=O)O[C@@H]3O[C@H](CO)[C@@H](O)[C@H](O)[C@H]3O)CC[C@]3(C)C(=CCC4[C@@]5(C)C[C@@H](O)[C@H](O)[C@@](C)(CO)C5CC[C@]43C)C2C1 (stereo partly drawn) was read as Methyltransferases active.
C[C@@H](c1ccc2nccn2c1)n1nnc2ncc(-c3cnn(C)c3)nc21 was read as Methyltransferases inactive.
Cc1cccc(NC(=O)Cn2nc3n(C(C)C)c(=O)c4ccc(C(=O)NC5CCCC5)cc4n3c2=O)c1 was read as Methyltransferases inactive.
For Cn1nc(-c2ccc(C(F)(F)F)cc2)nc2c(=O)n(C)c(=O)nc1-2 the results were Methyltransferases active.
CCN1C(=O)c2c(C(=O)NCCc3ccccc3)ncn2CC1(C)C(=O)NC1CCCC1 (stereo not drawn) was read as Methyltransferases inactive.
`COc1ccc(C(=O)COC(=O)C(Cc2c[nH]c3ccccc23)NC(=O)c2ccc(Cl)cc2)cc1` (stereo not drawn) gave Methyltransferases inactive.
For COc1cc(C(O)C2COC(c3ccc(OC4OC(CO)C(O)C(O)C4O)c(OC)c3)C2CO)ccc1O (stereo not drawn) the results were Methyltransferases inactive.
CCCn1c(=O)c2ccc(C(=O)NCC(C)C)cc2n2c(SCC(=O)Nc3ccccc3C)nnc12 was read as Methyltransferases inactive.
`COc1ccc(CN2C(=O)c3ccc(-c4ccccc4)n3CC2(C)C(=O)NC2CCCC2)cc1OC` (stereo not drawn) gave Methyltransferases inactive.
Screening CC1=CCC2C(C)(C)CCCC2(C)C1CC12OC1C(O)C(CO)=CC2O (stereo not drawn) returned Methyltransferases inactive.
`Cc1occc1C(=O)n1ccnc1` gave Methyltransferases inactive.
`N#Cc1ccc(N2N=C3c4ccc(C(=O)O)cc4CC[C@@H]3[C@@H]2C2CCCC2)cc1Cl` gave Methyltransferases active.
Screening C=CCn1c(=O)c2ccc(C(=O)NC(C)C)cc2n2c(=O)n(CC(=O)NCc3ccc(C)cc3)nc12 returned Methyltransferases inactive.
Screening CCOc1ccc(N2C(=O)c3cc4oc(C)cc4n3CC2(C)C(=O)NC2CCCCCC2)cc1 (stereo not drawn) returned Methyltransferases inactive.
For CN1CCN(C2CCC(n3cc(-c4ccc(Oc5ccccc5)cc4)c4c(N)ncnc43)CC2)CC1 (stereo not drawn) the results were Methyltransferases active.
C=C1C(=O)OC2CC(C)C(CCC(C)=O)=CCC12 (stereo not drawn) was read as Methyltransferases inactive.
For O=C(C1CCCN1[S+](=O)([O-])c1cccc(C(F)(F)F)c1)N1CCC(c2nc3ccncc3[nH]2)C1 (stereo not drawn) the results were Methyltransferases inactive.
COc1cccc(N2CCN(C(=O)CCc3nnc4n(Cc5ccc(F)cc5)c(=O)c5ccccc5n34)CC2)c1 was read as Methyltransferases inactive.
For COc1cccc(CSc2nnc3n(CCC(C)C)c(=O)c4ccccc4n23)c1 the results were Methyltransferases inactive.
CC1(C)CC[C@]2(C(=O)O)CC[C@]3(C)C(=CCC4[C@@]5(C)CC[C@H](O[C@@H]6O[C@H](C(=O)O)[C@@H](O)[C@H](O[C@@H]7O[C@H](CO)[C@H](O)[C@H](O)[C@H]7O)[C@H]6O[C@@H]6O[C@H](CO)[C@@H](O)[C@H](O)[C@H]6O)C(C)(C)C5CC[C@]43C)[C@@H]2C1 (stereo partly drawn) was read as Methyltransferases inactive.
